Assay results reported in PubChem BioAssay.
For part of these data: Entries with a potency or affinity are not part of this list. Some of the results follow. Calls of active or inactive are those of the source.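 The calls were made as follows, unless noted: active = signal rise over 3 SD above mean of control wells given weak agonist, in both repeats and first screen; inactive = the rest.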

Key:
[1] = tested on: TRPC4 beta (transient receptor potential cation channel C4), mouse; test: activators of mouse TRPC4 channel, confirmation, cell-based, Fluo4 calcium, HEK293 TRPC4beta/mu-opioid, duplicates, 10 µM (AID 2426;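 active = fluorescence ratio normalized to control raised more than 50% in primary screen plus both repeat runs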); settings: Fluo4 calcium fluorescence, at 10 µM; hits give high values
[2] = tested on: transient receptor potential cation channel C4 beta (TRPC4), mouse; test: activators of mouse TRPC4 channel, confirmation, cell-based, second round, Fluo4, HEK293 TRPC4beta/mu-opioid, 1 µM (AID 2461;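 active = primary screen active and over 50% activation in each of two duplicate runs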); settings: Fluo4 calcium fluorescence, at 1 µM; hits give high values
[3] = tested on: TRPC4 (transient receptor potential cation channel C4 beta), mouse; test: positive allosteric modulators of mouse TRPC4, confirmation, cell-based, second round, Fluo-4, HEK293 TRPC4beta/mu-opioid, 1 µM (AID 2554;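 active = primary screen hit whose fluorescence ratio, in both repeats, exceeds the weak agonist control mean by 3 SD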); settings: DAMGO EC20, Fluo-4 calcium flux, at 1 µM; hits give high values
[4] = tested on: TRPC4 beta (transient receptor potential cation channel C4), mouse; test: positive allosteric modulators of mouse TRPC4, confirmation, cell-based, Fluo-4, HEK293 TRPC4beta/mu-opioid (AID 2555;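 active = primary screen hit whose calcium fluorescence ratio, in both repeats, exceeds the weak agonist control mean by 3 SD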); settings: DAMGO EC20, Fluo-4 calcium flux, at 10 µM; hits give high values
[5] = biological target: Short transient receptor potential channel 4 (Mus musculus) (UniProt Q9QUQ5); test: inhibitors of mouse TRPC4 channel, confirmation, cell-based, Fluo4, HEK293 TRPC4beta/mu-opioid (AID 2636;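 active = calcium signal cut by more than 3 SD below the full-agonist control yet still positive, in both repeats and the earlier primary screen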); settings: DAMGO, Fluo4 calcium flux, at 10 µM; hits give high values
Short transient receptor potential channel 4 (Mus musculus), sequence (Q9QUQ5 whole entry, looked up): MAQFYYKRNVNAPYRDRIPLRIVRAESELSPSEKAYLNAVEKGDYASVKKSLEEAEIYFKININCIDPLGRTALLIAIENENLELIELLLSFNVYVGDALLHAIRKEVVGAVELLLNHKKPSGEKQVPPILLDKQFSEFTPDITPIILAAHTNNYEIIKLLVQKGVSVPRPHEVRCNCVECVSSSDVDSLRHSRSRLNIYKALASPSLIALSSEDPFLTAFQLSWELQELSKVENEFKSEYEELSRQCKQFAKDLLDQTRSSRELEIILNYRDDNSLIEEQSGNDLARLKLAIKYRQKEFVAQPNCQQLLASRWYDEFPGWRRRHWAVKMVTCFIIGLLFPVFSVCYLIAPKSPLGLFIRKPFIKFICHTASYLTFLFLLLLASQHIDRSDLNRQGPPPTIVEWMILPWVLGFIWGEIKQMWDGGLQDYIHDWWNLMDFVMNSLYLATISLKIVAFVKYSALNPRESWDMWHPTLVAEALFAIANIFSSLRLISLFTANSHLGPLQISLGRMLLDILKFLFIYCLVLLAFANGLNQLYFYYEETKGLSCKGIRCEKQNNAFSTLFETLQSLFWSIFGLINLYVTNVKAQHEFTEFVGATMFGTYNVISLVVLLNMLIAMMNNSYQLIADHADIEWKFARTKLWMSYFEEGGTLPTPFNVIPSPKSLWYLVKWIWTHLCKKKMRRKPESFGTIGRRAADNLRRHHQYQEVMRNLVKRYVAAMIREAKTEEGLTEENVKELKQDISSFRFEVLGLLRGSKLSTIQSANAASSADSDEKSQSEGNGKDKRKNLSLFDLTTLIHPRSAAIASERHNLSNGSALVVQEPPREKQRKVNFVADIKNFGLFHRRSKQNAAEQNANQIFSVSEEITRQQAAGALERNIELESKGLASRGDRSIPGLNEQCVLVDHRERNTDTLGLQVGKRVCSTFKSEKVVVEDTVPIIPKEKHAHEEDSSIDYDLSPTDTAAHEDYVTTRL

[6] = biological target: Short transient receptor potential channel 4 (Mus musculus) (UniProt Q9QUQ5); test: inhibitors of mouse TRPC4 channel, confirmation, cell-based, second round, Fluo4, HEK293 TRPC4beta/mu-opioid, 1 µM (AID 2637;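 active = calcium signal ratio cut to more than 3 SD under the fully stimulated control mean yet still positive, in both repeats and the primary screen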); settings: Fluo4 calcium flux, DAMGO, at 1 µM; hits give high values
[7] = biological target: Short transient receptor potential channel 4 (Mus musculus) (UniProt Q9QUQ5); test: mouse TRPC4 channel activators, dose response, cell-based, HEK293 TRPC4/mu-opioid, Fluo-4 calcium (AID 434937;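 active = primary screen activator hit with a dose response curve and TRPC4 channel activation at any tested dose; inactive = no activation, no dose response, or not a primary hit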)
[8] = biological target: Short transient receptor potential channel 4 (Mus musculus) (UniProt Q9QUQ5); test: TRPC4 positive allosteric modulators, dose response, cell-based, HEK293 TRPC4/mu-opioid, Fluo-4 calcium, EC20 DAMGO (AID 434941;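 active = earlier screen potentiator hit that boosts the TRPC4 ion channel at some dose, with a dose response; inactive = no potentiation, no dose response, or not a prior hit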;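 also: calcium entry triggered by an EC20 dose of DAMGO at the co-expressed mu-opioid receptor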)
[9] = biological target: Short transient receptor potential channel 4 (Mus musculus) (UniProt Q9QUQ5); test: mouse TRPC4 channel inhibitors, dose response, cell-based, HEK293 TRPC4/mu-opioid, Fluo-4 calcium (AID 434942;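 active = primary screen inhibitor hit that blocks the TRPC4 channel at some tested dose, yielding a dose curve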)
[10] = biological target: Short transient receptor potential channel 6 (Mus musculus) (UniProt Q61143); test: inhibition of mouse TRPC6 channel, confirmation, selectivity assay for TRPC4 inhibitor project, cell-based, HEK293, membrane potential dye, duplicate (AID 434948;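 active = active in primary screen and both duplicates, each dropping signal beyond three positive-control SD with fluorescence still positive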); settings: HEK293 TRPC6, membrane potential dye fluorescence, at 10 µM; inhibition: hits give high values, stimulated with maximal-effect acetylcholine unless noted; outcome: stimulated with maximal-effect acetylcholine unless noted
Short transient receptor potential channel 6 (Mus musculus), sequence (Q61143 whole entry, looked up): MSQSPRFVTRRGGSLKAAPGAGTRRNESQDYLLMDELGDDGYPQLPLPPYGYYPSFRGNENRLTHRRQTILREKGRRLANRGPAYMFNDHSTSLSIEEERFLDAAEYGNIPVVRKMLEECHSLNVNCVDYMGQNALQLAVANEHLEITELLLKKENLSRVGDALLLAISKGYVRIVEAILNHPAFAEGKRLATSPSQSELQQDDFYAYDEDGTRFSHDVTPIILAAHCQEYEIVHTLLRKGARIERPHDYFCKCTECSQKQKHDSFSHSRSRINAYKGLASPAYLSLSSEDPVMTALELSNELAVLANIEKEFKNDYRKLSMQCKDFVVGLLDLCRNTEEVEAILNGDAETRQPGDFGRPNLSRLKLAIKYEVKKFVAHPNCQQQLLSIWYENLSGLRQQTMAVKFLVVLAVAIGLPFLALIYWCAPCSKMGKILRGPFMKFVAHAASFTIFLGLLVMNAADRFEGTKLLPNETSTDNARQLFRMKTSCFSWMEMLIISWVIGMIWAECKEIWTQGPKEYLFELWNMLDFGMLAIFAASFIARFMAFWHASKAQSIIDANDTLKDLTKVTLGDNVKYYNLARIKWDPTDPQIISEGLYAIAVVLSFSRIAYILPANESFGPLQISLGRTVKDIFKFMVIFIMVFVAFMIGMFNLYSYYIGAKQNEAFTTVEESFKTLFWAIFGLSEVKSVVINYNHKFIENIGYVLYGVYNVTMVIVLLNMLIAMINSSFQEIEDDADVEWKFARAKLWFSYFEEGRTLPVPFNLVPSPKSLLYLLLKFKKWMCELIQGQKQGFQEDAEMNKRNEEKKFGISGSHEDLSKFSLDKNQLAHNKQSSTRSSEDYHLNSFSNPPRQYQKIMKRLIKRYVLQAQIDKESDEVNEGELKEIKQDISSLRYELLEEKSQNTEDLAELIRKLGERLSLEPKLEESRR

[11] = biological target: Short transient receptor potential channel 6 (Mus musculus) (UniProt Q61143); test: activation of mouse TRPC6 channel, confirmation, selectivity assay for TRPC4 activator project, cell-based, HEK293, membrane potential dye, duplicate (AID 434950;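 active = membrane potential signal rise above negative control mean plus 3 SD in both duplicates, also active in the earlier TRPC4 screen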); settings: HEK293 TRPC6, membrane potential fluorescence, at 10 µM; hits give high values
[12] = biological target: Short transient receptor potential channel 6 (Mus musculus) (UniProt Q61143); test: TRPC6 potentiation by TRPC4 potentiator hits, confirmation, selectivity assay for TRPC4 potentiator project, HEK293 cells, membrane potential dye, duplicate (AID 434952;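 active = compound raising the membrane signal above positive-control mean plus 3 SD in both repeats, and a primary screen hit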); settings: HEK293 TRPC6, membrane potential dye fluorescence, at 10 µM; maximal acetylcholine added after compound unless noted
[13] = biological target: Short transient receptor potential channel 4 (Mus musculus) (UniProt Q9QUQ5); test: calcium flux activators in TRPC4/5HT1a cells, counter-screen for TRPC4 activator project, cell-based, second counter screen, HEK293 TRPC4/5HT1a, Fluo-4 (AID 434977;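 active = calcium signal rise above buffer-control mean plus 5 SD in both duplicates, and also a hit in the primary screen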); settings: Fluo-4 calcium flux, at 10 µM; hits give high values
[14] = calcium flux inhibitors in TRPC4/5HT1a cells, confirmation, counter-screen for TRPC4 inhibitor project, cell-based, second counter screen, HEK293 TRPC4/5HT1a, Fluo-4 (AID 434978;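 active = primary screen active whose calcium signal fell more than 3 SD beyond the full-serotonin control mean in both duplicate plates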;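 as to outcome: serotonin given first at submaximal then at maximal dose after compound preincubation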); settings: Fluo-4 calcium flux, at 10 µM; inhibition: hits give high values, serotonin added to trigger calcium flux unless noted; outcome: serotonin added to trigger calcium flux unless noted
[15] = tested on: TRPC4 (mouse), co-expressed with 5HT1a in HEK293; test: calcium flux potentiators in TRPC4/5HT1a cells, confirmation, counter-screen for TRPC4 potentiator project, cell-based, second counter screen, HEK293 TRPC4/5HT1a, Fluo-4 (AID 434979); settings: Fluo-4 calcium flux, at 10 µM; outcome: serotonin added at its EC20 dose unless noted; potentiation: hits give high values, serotonin added at its EC20 dose unless noted
[16] = calcium flux activation in mu-opioid HEK293 cells, confirmation, counter-screen for TRPC4 activator project, cell-based, HEK293 mu-opioid receptor line (AID 449723;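 active = hit in primary screen, with calcium signal over 5 SD above buffer well mean in both duplicates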;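 also: counter screen cells carry the mu-opioid receptor alone and lack TRPC4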); settings: Fluo-4 calcium fluorescence, at 10 µM; hits give high values
[17] = calcium flux enhancement in mu-opioid HEK293 cells, confirmation, counter-screen for TRPC4 allosteric potentiator project, cell-based, HEK293 mu-opioid receptor line (AID 449724;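 active = calcium signal rise more than 3 SD above the low-dose agonist control mean, in both duplicate plates and the primary screen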); settings: Fluo-4 calcium flux, at 10 µM; compound added before EC20 DAMGO stimulus unless noted
[18] = biological target: Inward rectifier potassium channel 2 (Mus musculus) (UniProt P35561); test: mouse Kir2.1 channel blockers, retest, confirmation, cell-based, FluxOR thallium flux, duplicate (AID 2032;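 active = Primary-screen hit whose thallium flux fell at least 3 control SD below untreated wells in both duplicates, with normal baseline fluorescence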;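 also: 0% = blank wells without stimulus and 100% = stimulated no-compound controls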); settings: Kir2.1-expressing cells, FluxOR thallium flux fluorescence, at 10 µM; hits give low values
Inward rectifier potassium channel 2 (Mus musculus), sequence (P35561 whole entry, looked up): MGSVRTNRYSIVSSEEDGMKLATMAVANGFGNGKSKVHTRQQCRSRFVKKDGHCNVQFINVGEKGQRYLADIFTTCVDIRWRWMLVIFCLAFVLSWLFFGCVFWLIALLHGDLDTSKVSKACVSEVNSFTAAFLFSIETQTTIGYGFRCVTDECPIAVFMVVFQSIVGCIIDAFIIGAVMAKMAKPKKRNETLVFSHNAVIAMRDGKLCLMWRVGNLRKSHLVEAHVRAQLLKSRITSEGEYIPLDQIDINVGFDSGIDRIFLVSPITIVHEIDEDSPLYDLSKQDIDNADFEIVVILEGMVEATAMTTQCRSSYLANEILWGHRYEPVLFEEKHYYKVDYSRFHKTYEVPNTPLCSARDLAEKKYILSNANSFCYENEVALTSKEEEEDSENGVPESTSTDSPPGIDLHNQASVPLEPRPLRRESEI

[19] = nonspecific thallium flux effects in parental HEK293 cells, confirmation, counter-screen for Kir2.1 inhibitor project, cell-based, FluxOR thallium flux, duplicate, single concentration (AID 2105;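 active = dye signal at least 3 control SD above or below untreated wells in both duplicates, raw fluorescence within 3, either direction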;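 as to FluxOR signal as % of negative control (100 = no effect): percent is based on the flux ratio of peak minus minimum fluorescence over baseline F0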); settings: FluxOR thallium flux fluorescence, at 10 µM; 0% = unstimulated blank wells

Nc1ccccc1-[n+]1c(-c2ccccc2)cc(-c2ccccc2)cc1-c1ccccc1
active: potentiation [3] 27% | potentiation [15] 20.7%
inactive: outcome [1] | outcome [2] | outcome [4] | outcome [5] | outcome [6] | outcome [7] | outcome [8] | outcome [9] | outcome [10] | outcome [11] | outcome [12] | outcome [13] | outcome [14] | outcome [16] | outcome [17]

O=[N+]([O-])c1ccc(N2CCNCC2)cc1N1CCCCCC1
inactive: outcome [1] | outcome [2] | outcome [3] | outcome [4] | outcome [5] | outcome [6] | outcome [7] | outcome [8] | outcome [9] | outcome [10] | outcome [11] | outcome [12] | outcome [13] | outcome [14] | outcome [16] | outcome [17]
active: potentiation [15] 13.3%

CN(C)CCn1cnc2ccccc21
inactive: outcome [1] | outcome [2] | outcome [3] | outcome [4] | outcome [5] | outcome [6] | outcome [7] | outcome [8] | outcome [9] | outcome [10] | outcome [11] | outcome [12] | outcome [13] | outcome [14] | outcome [16] | outcome [17]
active: potentiation [15] 19.9%

CNCC(O)c1cc(F)c(OCc2ccccc2)c(OCc2ccccc2)c1F (stereo not given)
active: Tl flux remaining, % of negative control (hits give low values) [18] 34.5% | FluxOR signal as % of negative control (100 = no effect) [19] 74%

COC(=O)C(O)(c1ccc(NC(=S)NC(=O)c2ccc(Cl)cc2Cl)c(C)c1)C(F)(F)F (stereo not given)
active: potentiation [4] 18% | potentiation [15] 24.2%
inactive: outcome [1] | outcome [2] | outcome [3] | outcome [5] | outcome [6] | outcome [7] | outcome [8] | outcome [9] | outcome [10] | outcome [11] | outcome [12] | outcome [13] | outcome [14] | outcome [16] | outcome [17]

CCCCN1C(=O)NC(=O)C2(Cc3c(nc4c(C)cccn4c3=O)N3CCc4ccccc4C32)C1=O (stereo not given)
active: potentiation [4] 23% | potentiation [15] 37.1% [hits give high values]
inactive: outcome [1] | outcome [2] | outcome [3] | outcome [5] | outcome [6] | outcome [7] | outcome [8] | outcome [9] | outcome [10] inactive [setting not given] | outcome [11] | outcome [12] inactive [setting not given] | outcome [13] | outcome [14] inactive [setting not given] | outcome [16] | outcome [17] inactive [setting not given]

COc1ccc(C(=O)C2CN(C)CC2c2ccc(Cl)cc2)cc1 (stereo not given)
inactive: outcome [1] | outcome [2] | outcome [3] | outcome [4] | outcome [5] | outcome [6] | outcome [7] | outcome [8] | outcome [9] | outcome [10] | outcome [11] | outcome [12] | outcome [13] | outcome [14] | outcome [15] | outcome [16] | outcome [17]

CN1CCN(Cc2cc(=O)n3ccsc3n2)CC1
active: potentiation [15] 20%
inactive: outcome [1] | outcome [2] | outcome [3] | outcome [4] | outcome [5] | outcome [6] | outcome [7] | outcome [8] | outcome [9] | outcome [10] | outcome [11] | outcome [12] | outcome [13] | outcome [14] | outcome [16] | outcome [17]

CC(Cc1ccccc1)NCC(=O)Nc1cc(N(C)C)nc2ccccc12 (stereo not given)
active: inhibition [5] 82% | inhibition [14] 46%
inactive: outcome [1] | outcome [2] | outcome [3] | outcome [4] | outcome [6] | outcome [7] | outcome [8] | outcome [9] | outcome [10] | outcome [11] | outcome [12] | outcome [13] | outcome [15] | outcome [16] | outcome [17]

c1ccc(C2NCc3ccccc3-n3cccc32)cc1 (stereo not given)
active: Tl flux remaining, % of negative control (hits give low values) [18] 52%
inactive: outcome [19]

Clc1ccc(OCC#CCN2CCCC2)cc1
inactive: outcome [1] | outcome [2] | outcome [4] | outcome [5] | outcome [6] | outcome [7] | outcome [8] | outcome [9] | outcome [10] | outcome [11] | outcome [12] | outcome [13] | outcome [14] | outcome [16] | outcome [17]
active: potentiation [3] 30% | potentiation [15] 26%

Cc1cccc(N=Cc2c(O)n(-c3ccccc3C)c(=O)[nH]c2=O)c1
active: potentiation [4] 28% | potentiation [15] 32.1% [hits give high values]
inactive: outcome [1] | outcome [2] | outcome [3] | outcome [5] | outcome [6] | outcome [7] | outcome [8] | outcome [9] | outcome [10] inactive [setting not given] | outcome [11] | outcome [12] inactive [setting not given] | outcome [13] | outcome [14] inactive [setting not given] | outcome [16] | outcome [17] inactive [setting not given]

Cc1ccc(-c2nc(N(C)C3CCN(C)CC3)c3ccccc3n2)cc1
inactive: outcome [1] | outcome [2] | outcome [5] | outcome [6] | outcome [7] | outcome [8] | outcome [9] | outcome [10] | outcome [11] | outcome [12] | outcome [13] | outcome [14] | outcome [16] | outcome [17]
active: potentiation [3] 14% | potentiation [4] 24% | potentiation [15] 34.7%

C=CCOC(=O)C1=C(C)OC(N)=C(C#N)[C@@]12C(=O)N(CC(N)=O)c1ccccc12
inactive: outcome [1] | outcome [2] | outcome [3] | outcome [5] | outcome [6] | outcome [7] | outcome [8] | outcome [9] | outcome [10] | outcome [11] | outcome [12] | outcome [13] | outcome [14] | outcome [16] | outcome [17]
active: potentiation [4] 26% | potentiation [15] 7.13%

Nc1c([N+](=O)[O-])cc(F)c(N2CCNCC2)c1Br
inactive: outcome [1] | outcome [2] | outcome [3] | outcome [4] | outcome [5] | outcome [6] | outcome [7] | outcome [8] | outcome [9] | outcome [10] | outcome [11] | outcome [12] | outcome [13] | outcome [14] | outcome [16] | outcome [17]
active: potentiation [15] 22.5%
